Measurements reported in PubChem BioAssay (EPA / NIEHS).
Records with an inconclusive call do not appear. The source made the active and inactive calls. Rule for the calls: active = hit-call score of the fitted dose curve at least 0.9, where 1 is the maximum; inconclusive = response in the unintended direction; inactive = score below 0.9.

target: human Serotonin, 5-Hydroxytryptamine Receptor 7 (5HT7), HTR7 (gene 3363) (UniProt P34969); assay: NVS_GPCR_h5HT7: NovaScreen (NVS) G Protein-Coupled Receptor Assay for human Serotonin, 5-Hydroxytryptamine Receptor 7 (5HT7) (AID 2283255)
Sequence (P34969 whole entry, looked up): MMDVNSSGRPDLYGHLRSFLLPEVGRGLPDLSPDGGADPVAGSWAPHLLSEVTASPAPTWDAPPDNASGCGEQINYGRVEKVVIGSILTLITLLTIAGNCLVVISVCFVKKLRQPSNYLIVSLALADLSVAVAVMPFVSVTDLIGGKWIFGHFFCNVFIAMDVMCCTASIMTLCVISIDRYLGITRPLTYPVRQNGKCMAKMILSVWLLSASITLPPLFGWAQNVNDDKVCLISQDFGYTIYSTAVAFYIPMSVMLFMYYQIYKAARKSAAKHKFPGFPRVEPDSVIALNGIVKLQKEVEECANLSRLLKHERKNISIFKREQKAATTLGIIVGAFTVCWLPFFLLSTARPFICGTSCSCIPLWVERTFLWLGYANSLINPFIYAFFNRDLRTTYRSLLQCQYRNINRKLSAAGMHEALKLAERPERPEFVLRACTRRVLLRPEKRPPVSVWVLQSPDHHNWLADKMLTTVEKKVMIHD
Method: NVS_GPCR_h5HT7 is a biochemical, single-readout assay that uses extracted gene-proteins from CHO in a cell-free assay. Measurements were taken 1 hour after chemical dosing in a 96-well plate.NVS_GPCR_h5HT7 is one of one assay component(s) measured or calculated from the NVS_GPCR_h5HT7 assay. It is designed to make measurements of radioligand binding, a form of binding reporter, as detected with scintillation counting signals by Filter-based radiodetection technology.Data from the assay component NVS_GPCR_h5HT7 was analyzed into 1 assay endpoint. This assay endpoint, NVS_GPCR_h5HT7, was analyzed in the positive analysis fitting direction relative to DMSO as the negative control and baseline of activity. Using a type of binding reporter, loss-of-signal activity can be used to understand changes in the binding as they relate to the gene HTR7. Furthermore, this assay endpoint can be referred to as a primary readout, because the performed assay has only produced 1 assay endpoint. To generalize the intended target to other relatable targets, this assay endpoint is annotated to the gpcr intended target family, where the subfamily is rhodopsin-like receptor.
Binding assays used specific radioligands (tritiated, iodinated) with non-radioactive competitive displacement ligands in agonist or antagonist protocols (as indicated) and various reference compounds and inhibitors to titrate specific binding to receptors and transporters. Most enzyme assays (CYPs, kinases, phosphatases, proteases, HDACs) used recombinant protein and specific substrates (fluorescence mostly, some colorimetric and radioactive) and inhibitors, followed by a biochemical separation of substrate and product. All assays for the biochemical HTS were initially run in duplicate at a single concentration (10 uM for CYP450 assays and 25 uM for all others). […] Each assay was run with positive and negative controls, and concurrent controls on every plate. The follow-up (secondary) screen tested active chemical-pairs in concentration series, as well as a few additional assays not tested in the primary screen, some selected negative inactives, and several cases re-run in the concentration series for confirmatory purposes.

Question: `O=c1[nH]sc2ccccc12` was tested. Which AC50 did it give?
Answer: 14.7 µM (active)

Question: For `CCCCCCCCOC(=O)c1cc(O)c(O)c(O)c1`, which AC50 is on record?
Answer: 17 µM (active)

Question: With `O=C1c2ccccc2C(=O)N1CCc1noc(-c2ccc(CN3CCCCCC3)s2)n1` as the molecule, how does the AC50 read?
Answer: 8.12 µM (active)

Question: `Cc1occc1C(=O)Nc1ccc(C(=O)N2CCC(F)(F)/C(=C\C(=O)N3CCC(N4CCCCC4)CC3)c3ccccc32)cc1` was tested. Which AC50 did it give?
Answer: 4.89 µM (active)

Question: For `CCCCCCCCCCCC[N+](C)(C)C`, which AC50 is on record?
Answer: 17.3 µM (active)

Question: With `CCN(CC)C(=O)c1cc(S(=O)(=O)Cc2ccccc2)c(N2CCC(c3ccccc3)CC2)cc1N(CC)CCN(C)C` as the molecule, how does the AC50 read?
Answer: 8.87 µM (active)

Question: With `COc1ccc2cc(S(=O)(=O)N[C@H](CC(=O)N[C@H](Cc3ccc(CN4[C@H](C)CCC[C@@H]4C)cc3)C(=O)N(C)C(C)C)c3ccc4c(c3)OCO4)ccc2c1` as the molecule, how does the outcome read?
Answer: inactive

Question: Which AC50 does the source give for `CN(C)c1ccc(C(=C2C=CC(=[N+](C)C)C=C2)c2ccc(N(C)C)cc2)cc1` here?
Answer: 4.11 µM (active)

Question: Which AC50 does the source give for `Cc1cc(F)ccc1-c1cc(N2CC[C@@H](O)[C@H]2CO)ncc1N(C)C(=O)C(C)(C)c1cc(C(F)(F)F)cc(C(F)(F)F)c1` here?
Answer: 2.69 µM (active)

Question: How did the AC50 turn out when `CCN(Cc1cccnc1)C(=O)c1cccc(Cl)c1[C@]1(C)C(=O)N(Cc2ccc(OC)cc2OC)c2ccc(Cl)cc21` was run?
Answer: 6.41 µM (active)

Question: How did the AC50 turn out when `CN(C)C(=O)C1(N2CCCCC2)CCN(CC[C@@]2(c3ccc(Cl)c(Cl)c3)CN(C(=O)c3ccccc3)CCO2)CC1` was run?
Answer: 3.39 µM (active)

Question: Which AC50 does the source give for `CN(C[C@@H](CC[N+]12CCC(C3CCCCC3)(CC1)CC2)c1ccc(Cl)c(Cl)c1)C(=O)c1cc(C(F)(F)F)cc(C(F)(F)F)c1` here?
Answer: 1.53 µM (active)

Question: With `COc1cc(C(=O)NC2CCN(C)CC2)ccc1Nc1ncc2c(n1)N(C1CCCC1)CC(F)(F)C(=O)N2C` as the molecule, how does the AC50 read?
Answer: 3.25 µM (active)

Question: How did the AC50 turn out when `COc1cccc([C@H](O)C2CCN(CCc3ccc(F)cc3)CC2)c1OC` was run?
Answer: 0.395 µM (active)

Question: For `CCCCCCCCCC(=O)O`, which outcome is on record?
Answer: inactive

Question: How did the outcome turn out when `Cc1cc2c(cc1C(F)(F)F)N(C(=O)Nc1ccc(Oc3cccnc3C)nc1)CC2` was run?
Answer: inactive

Question: For `NCc1cccc(C2CCN(C(=O)c3ccc(C#Cc4ccccc4F)o3)CC2)c1`, which AC50 is on record?
Answer: 6.87 µM (active)

Question: How did the AC50 turn out when `CCN(Cc1cccc(S(=O)(=O)O)c1)c1ccc(C(=C2C=CC(=[N+](CC)Cc3cccc(S(=O)(=O)O)c3)C=C2)c2ccccc2S(=O)(=O)[O-])cc1` was run?
Answer: 10.3 µM (active)

Question: How did the outcome turn out when `CN1C(=O)N(c2ccccc2Br)Cc2cnc(Nc3ccc4c(c3)OCC(CO)O4)nc21` (stereo not given) was run?
Answer: inactive

Question: For `CCOC(=O)O[C@H](C)OC(=O)c1ccc2c(c1)cc(C(=O)NC1CCN(C(C)C)CC1)n2Cc1cc(-c2ccc(Cl)s2)on1`, which AC50 is on record?
Answer: 2.12 µM (active)
